# In PubChem BioAssay (NCI):
# About 83,000 compounds went through this panel and 20% of them were active in at least one assay; those are over-represented in the sample as a whole.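 48-hour exposure, single concentration, 96-well plates; percent growth endpoint where 0 means no net growth. Active: below 10.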 Unmarked numbers belong to inactive results. The source made the active and inactive calls.
# System: MDA-MB-468 breast
# Assay: NCI-60 one-dose screen, 48 h (100 = growth as untreated, 0 = no growth, -100 = all killed)
# Details: 10 µM unless noted
row,Structure (SMILES),growth
1,NC(=O)c1cc(-c2ccc3ncnc(N4CCc5cc(F)c(Cl)cc54)c3c2)cnc1N,-35.3% (active)
2,CC(C)c1cc(C(C)C)c(S(=O)(=O)Oc2ccc(NC(=O)c3ccc(Cl)cc3)cc2)c(C(C)C)c1,8.01% (active)
3,N=C(N)c1ccc(-c2ccc(-c3ccccc3)s2)s1,-94.5% (active)
4,COc1c(C)c2c(c(O)c1C/C=C(\C)CCC(=O)OCCN1CCOCC1)C(=O)OC2,32.6%
5,CCOC(=O)NNc1cccc(Cl)c1,98.2%
6,CC1=C(C/C=C(\C)CCC[C@H](C)CCC[C@H](C)CCCC(C)C)C(=O)c2ccccc2C1=O,116%
7,ClCC#CCSc1ncnc2c1ncn2CC#CCCl,-57.2% (active)
8,Cn1ccc(Nc2nccc(Oc3ccc(C(=O)Nc4cccc(F)c4)c(Cl)c3)n2)c1,-12.3% (active)
9,CCOC(=O)c1cc(C(=O)c2ccc(Br)cc2)n2ccc(/C=C/c3cc[n+](CC(=O)c4ccc(OC)cc4)cc3)cc12,66.4%
10,COc1cc(Nc2c(C#N)cnn3cc(-c4cnn(CC(C)(C)O)c4)cc23)ccc1Cl,65.1%
11,O=[N+]([O-])c1cc(Br)c2cccc3c2c1CC3,97.3%
12,Oc1ccccc1/C=N/N1CCCCCC1,107%
13,COC[C@@H](C)n1c(C2CCOCC2)nc2c1C1C=C(OC)C(c3c(C)noc3C)=CC1N=C2 (stereo not given in full),32.4%
14,CCN1CCN(CCNc2nccc(-c3c(-c4ccc(F)c(O)c4)nc4occn34)n2)S1(=O)=O,23.5%
15,Cc1ccc(S(=O)(=O)Oc2ccc3sc4c(CO)ccc(NCCN(C)C)c4c(=O)c3c2)cc1,-75.1% [100 µM] (active)
16,COCCn1cc(-c2nc(-c3cc4cccnc4n3C)cs2)c2cc(OC)ccc21,-28% (active)
17,O=C(NCCCNc1cc(-c2cn(-c3ccccc3)nc2-c2cccc(O)c2)ccn1)Nc1cccc(C(F)(F)F)c1,11.2%
18,Brc1ccc(Nc2nc(Nc3cnc4ccccc4c3)c3[nH]cnc3n2)cc1,65.5%
19,COc1cc(OC)c(/C=C/S(=O)(=O)Cc2ccc(OC)c(N)n2)c(OC)c1,13.5%
20,COc1ccc(-c2nc(SCC(C)C)nc(Nc3ccc([N+](=O)[O-])cc3)c2C#N)cc1,93.4%

row,Structure (SMILES),growth
1,COC(=O)/C=C1/SC(=Nc2ccc(F)cc2)N(CCc2c[nH]c3ccc(O)cc23)C1=O,36%
2,COc1nc2c(c(=O)[nH]1)C(c1ccc(Oc3ccnc4cc(Cl)ccc34)c(OC)c1)C=C(c1cc(OC)c(OC)c(OC)c1)N2 (stereo not given),92.1%
3,CCCCCCC[C@@H](O)CC(=O)N[C@H](CCCCN)C(=O)N[C@H](Cc1c[nH]c2ccccc12)C(=O)NC(CCCCN)C(=O)N[C@H](CC(C)C)C(=O)N[C@H](Cc1ccccc1)C(=O)N[C@H](CCCCN)C(=O)N[C@H](CCCCN)C(=O)N[C@H](CC(C)C)C(=O)N1CCCC1C(=O)N[C@H](CCCCN)C(=O)N[C@H](Cc1ccccc1)C(=O)N[C@H](CC(C)C)C(=O)N[C@H](Cc1c[nH]cn1)C(=O)N[C@H](CC(C)C)C(=O)N[C@H](C)C(=O)N[C@H](CCCCN)C(=O)N[C@H](CCCCN)C(=O)N[C@H](Cc1ccccc1)C(=O)O (stereo not given in full),-58.2% (active)
4,Clc1ccc(-c2nnc(-c3ccco3)o2)cc1,100%
5,O=C(Nc1ccc(Oc2ccc(Nc3nc4ccccc4s3)cc2)cc1)Nc1ccc(Cl)c(Cl)c1,8.01% (active)
6,COC(=O)c1nc(-c2ccccc2)oc1S(=O)(=O)N1CCN(c2ccc(OC)cc2)CC1,22.6%
7,COc1cccc(-c2nn(-c3ccccc3)cc2-c2ccnc(-c3cccnc3)c2)c1,80.4%
8,CC(=O)Nc1cccc(Cl)c1C,103%
9,Cc1cc(-c2cc(O)ccc2Cl)cc2nnc(Nc3ccc(OCCN4CCCC4)cc3)nc12,-69.4% (active)
10,COc1ccc(C(=O)c2cc(OC)c(OC)c(OC)c2OC)cc1O,29.7%
11,CC(C)c1ccc2c(c1)CC[C@H]1[C@](C)(C(=O)OCC#CCN3CCCC3)CCC[C@]21C,52.4%
12,O=C1Nc2ccc(Br)cc2C1=O,109%
13,O=c1c2ccccc2c(=O)c2c1sc1c(=O)c3ccc(O)cc3c(=O)c12,-43.6% (active)
14,O=C(Nc1ccc2c(O)cc(S(=O)(=O)O)cc2c1)c1ccc([N+](=O)[O-])cc1,95.4%
15,O=C(c1nc2ccccc2[nH]1)C1C(c2ccc(Cl)cc2)C2CC3CCCC[C@H]3N2[C@@]12C(=O)Nc1cc(Cl)ccc12 (stereo not given in full),12.1%
16,CC(=O)C(C(C)=O)c1nc2sc3cc(Cl)ccc3n2c(=N)c1C#N,41.7%
17,CN(C)CCCn1c2c(c3cc(-c4ccco4)ccc3c1=O)C(=O)c1ccccc1-2,40.2%
18,CC(=O)Nc1cc(F)cc(-c2ccc3[nH]cc(-c4ccccc4)c3n2)c1,-21.9% (active)
19,Cc1ccc(C2=N[C@H]3CCC[C@@H]3N(c3ccccc3)C(C(Cl)Cl)=N2)cc1,116%
20,CC1=NCC2NC(=O)NC(C)=C12 (stereo not given),92.3%
